About 83,000 compounds went through this panel and 20% of them were active in at least one assay; those are over-represented in the sample as a whole.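 Single-dose data. Exposure time 48 hours. Values below 10 considered active.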 Values without a mark were called inactive. Calls of active or inactive are those of the source.
How the values were obtained:
Experiment in all cases: NCI-60 one-dose screen, 48 h (100 = growth as untreated, 0 = no growth, -100 = all killed)
Details in all cases: 10 µM unless noted
NCI-H23 lung = tested on: NCI-H23 lung
NCI-H226 lung = tested on: NCI-H226 lung
NCI-H322M lung = tested on: NCI-H322M lung
HOP-62 NSCLC = tested on: HOP-62 NSCLC
NCI-H460 lung = tested on: NCI-H460 lung
HOP-92 NSCLC = tested on: HOP-92 NSCLC
NCI-H522 lung = tested on: NCI-H522 lung
A549/ATCC NSCLC = tested on: A549/ATCC NSCLC
786-0 renal = tested on: 786-0 renal
COLO 205 colon = tested on: COLO 205 colon
DU-145 prostate = tested on: DU-145 prostate
K-562 leukemia = tested on: K-562 leukemia
MALME-3M melanoma = tested on: MALME-3M melanoma
MDA-MB-231 breast = tested on: MDA-MB-231 breast
RXF 393 renal = tested on: RXF 393 renal
SF-268 CNS = tested on: SF-268 CNS
SF-295 CNS = tested on: SF-295 CNS
SF-539 CNS = tested on: SF-539 CNS
UACC-257 melanoma = tested on: UACC-257 melanoma
M14 melanoma = tested on: M14 melanoma

| Structure (SMILES) | growth (NCI-H23 lung) | growth (NCI-H226 lung) | growth (NCI-H322M lung) | growth (HOP-62 NSCLC) | growth (NCI-H460 lung) | growth (HOP-92 NSCLC) | growth (NCI-H522 lung) | growth (A549/ATCC NSCLC) | growth (786-0 renal) | growth (COLO 205 colon) | growth (DU-145 prostate) | growth (K-562 leukemia) | growth (MALME-3M melanoma) | growth (MDA-MB-231 breast) | growth (RXF 393 renal) | growth (SF-268 CNS) | growth (SF-295 CNS) | growth (SF-539 CNS) | growth (UACC-257 melanoma) | growth (M14 melanoma) |
| --- | --- | --- | --- | --- | --- | --- | --- | --- | --- | --- | --- | --- | --- | --- | --- | --- | --- | --- | --- | --- |
| CCOC(=O)c1cn2ncnc(Oc3ccc(NC(=O)NC4CC4)c(Cl)c3)c2c1C | 84.6% | 71.4% | 101% | 90.9% | 102% | 109% | 75.9% | 99.2% | 93.5% | 108% | 97% | 73.6% | 95.3% | 89.3% | 92.3% | 88.9% | 84.8% | 79.5% | 100% | 98.9% |
| CCN(CC)C(=O)CC1=C(C)/C(=C/c2[nH]c(-c3ccc[nH]3)cc2OC)N=C1C | 34% | 20% | 37.1% | 33.1% | 9.17% (active) | -14.8% (active) | 10.1% | 4.73% (active) | -13.3% (active) | 15.9% | 34.8% | 6.08% (active) | 1.07% (active) | -0.929% (active) | 35.9% | 21.7% | -51.6% (active) | 20.6% | 5.68% (active) | -55.8% (active) |
| O=CCCCOCc1ccccc1 | 96.4% | 96.5% | 110% | 93.2% | 107% | 90.6% | 88.5% | 95.3% | 98.4% | 109% | 102% | 104% | 95.8% | 101% | 113% | 103% | 95.1% | 101% | 103% | 96.4% |
| CC(=O)O[C@H]1CC[C@]2(C)[C@H]3CC=C4[C@@H]5CC(C)(C)CC[C@]5(C(=O)N5CCN(CCC#N)CC5)CC[C@@]4(C)[C@]3(C)CC[C@H]2C1(C)C | 45.3% | 48.9% | 53.3% | 41.2% | -1.52% (active) | 56.7% | 38.9% | 25.6% | 47.4% | 21.1% | 57.8% | 10% | 26% | 48.5% | 74.3% | 51.8% | 65.5% | 16.7% | 18.1% | 35.7% |
| O=C(Nc1nc(Cl)nc(Nc2ccc(N3CCOCC3=O)cc2)n1)c1ccc(Cl)s1 | 88.1% | 86.4% | 97.8% | 97.6% | 99.9% | 80.2% | 81.1% | 77.3% | 108% | 97.3% | 104% | 64.2% | 88.3% | 88.3% | 91.3% | 95.9% | 92.7% | 104% | 72.2% | 90.4% |
| Cc1nc2sc(C(=O)Nc3ccccn3)c(N)c2cc1C(C)O (stereo not given) | 84.3% | 85.8% | 83.1% | 63.9% | 80.2% | 74.3% | 59.9% | 82% | 82.1% | 75.1% | 103% | 31.1% | 97.9% | 59.1% | 71.2% | 83.6% | 65.1% | 59.8% | 81.6% | 49.3% |
| CNC(=O)c1cc(Oc2ccc3c(c2)sc2nc(-c4ccc(Cl)c(C(F)(F)F)c4)cn23)ccn1 | 53% | 52.6% | 88.5% | 75.9% | 51.3% | 73.1% | 42.6% | 61% | 68.6% | 58.4% | 74% | 30% | 47.4% | 77.1% | 87.1% | 73.7% | 48.5% | 64.4% | 35.9% | 69.5% |
| Cc1cc(Cl)nc(N2CCN(CCNc3ccnc4cc(Cl)ccc34)CC2)n1 | 27.2% | 59.8% | 75.2% | 68.2% | 48.3% | 27.9% | 51.8% | 58.2% | 49.1% | -50.1% (active) | 66.6% | 10.5% | 41.8% | 49.5% | 61.5% | 72.2% | 36.4% | 31.7% | 13.5% | 30.9% |
| CN(C)CCCNC(=O)c1cncnc1Nc1ccc2c(ccn2Cc2cccc(F)c2)c1 | 95.6% | 99.4% | 98.6% | 99.9% | 95.5% | 78.3% | 98.2% | 84.9% | 79.5% | 84.6% | 97.8% | 37.5% | 81.9% | 67.6% | 70.9% | 85.6% | 106% | 83.7% | 84.4% | 107% |
| c1cc(OCCN2CCCCC2)ccc1CNc1ccc2nc(CCC3CCCCC3)[nH]c2c1 | 73.8% | 36.2% | 74.6% | 54.2% | 33.6% | 26.7% | 50.4% | 42.3% | -61% (active) | -66% (active) | 59.9% | -1.42% (active) | -85.9% (active) | 9.11% (active) | 11.9% | 57.6% | -38.6% (active) | -73.3% (active) | -75% (active) | -75% (active) |
| O=c1oc2c(cc1-c1ccccc1)c(=O)[nH]c1ccccc12 | 95.8% | 102% | 104% | 106% | 105% | 103% | 94.2% | 97.7% | 85.9% | 107% | 105% | 89.2% | 95.7% | 96.8% | 102% | 100% | 94.6% | 106% | 100% | 99.7% |
| CCN(CC)CCOc1ccc(C(=O)/C=C\c2ccc(Cl)cc2Cl)cc1 | 58.3% | 53.5% | 63.9% | 57.2% | 61.3% | 24.5% | 44% | 21.7% | 35.9% | -53.5% (active) | 51.7% | 3.71% (active) | 42.4% | 32.6% | 34% | 55.2% | 63.2% | 30% | 3.72% (active) | -37.4% (active) |
| C[C@H](c1nc2ccc(C#N)cc2[nH]1)[C@H]1CC[C@H]2[C@@H]3CCC4=CC(=O)CC[C@]4(C)[C@H]3CC[C@]12C | 59.7% | 78.4% | 94.4% | 101% | 64% | -9.25% (active) | 69.8% | 63.9% | 67.4% | 79.2% | 68.9% | 40.8% | 85.6% | 70.1% | 64.3% | 78.5% | 48.7% | 62.9% | 68.2% | 70.1% |
| COC(=O)c1c(C)nc(C)c2c1C(=O)C=C(NCc1ccccc1)C2=O | 72% | 93.9% | 92.5% | 91.2% | 67.1% | 117% | 78.8% | 103% | 84.7% | 78.5% | 95.8% | 69.1% | -1.94% (active) | 70.3% | 94.5% | 78.8% | 87.2% | 96.9% | 104% | 66.9% |
| CCCCCc1ccc(S(=O)(=O)Nc2cc(-c3csc(NC(C)=O)n3)ccc2N2CCN(C)CC2)cc1 | 65.5% | 94.1% | 73.2% | 83.3% | -11.4% (active) | 36% | 67.3% | 55.8% | 56.7% | -38.9% (active) | 75.8% | -32.6% (active) | -47.1% (active) | 51.8% | 33.3% | 72% | 49.9% | 61.6% | -21.9% (active) | -52.4% (active) |

From PubChem BioAssay (NCI)
